The values that follow come from PubChem BioAssay (NCATS).

Assay [1] deals with Luciferin 4-monooxygenase (Photinus pyralis) (UniProt P08659). Briefly: Biochemical firefly luciferase enzyme assay for NPC (AID 624030).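 Also: purified P. pyralis luciferase at 10 nM with luciferin and ATP substrate; 0% = DMSO and -100% = full luciferase inhibition by PTC124 control; nearly all actives have a fitted effect of over 70% in size.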 The procedure, abridged: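 Purified P. pyralis luciferase at 10 nM in 50 mM Tris Acetate (final), luminescence read within 5 minutes of enzyme addition to compounds. Activity normalised to PTC124 versus DMSO; concentration-response curves classed by r2, magnitude and activity.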

Assay [2] in a line: S16 Schwann cell viability assay (CellTiter-Glo assay) (AID 624031).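 Also: native untransfected S16 rat Schwann cells; cellular ATP luminescence as a viability measure; plate controls were DMSO-treated cells for no effect and cell-free wells for full effect; nearly all actives have a fitted effect of over 70% in size.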 In outline: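 Cells were seeded at 500-750 per well in phenol red-free DMEM with 10% FBS and left overnight. Compounds or DMSO were pinned in, incubation ran 24 h at 37 °C/5% CO2, then CellTiter-Glo reagent was added and luminescence measured.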
The nature of assay [3]: S16 Schwann cell PMP22 intronic element beta-lactamase assay (AID 624044; calls by dose curve; also: nearly all actives have a fitted effect of over 15% in size; also: potency is read from the fitted curve at half-maximal effect;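 as to ratio activity, negative = inhibition: 0% = DMSO and -100% = potassium clavulanate positive control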). The following applies: S16 rat Schwann cells, PMP22 element beta-lactamase FRET, 24 h. In outline: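 Rat S16 Schwann cells with beta-Lac driven by a PMP22 intronic element, compound-treated 24 h at 37 °C. LiveBLAzer FRET B/G read: 460 nm normalized to potassium clavulanate vs DMSO; 535 nm FRET as viability; concentration-effect curves classified.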

Another assay concerns 7G8. Kind of assay: qHTS profiling for inhibitors of Plasmodium falciparum proliferation (AID 504749). Also: nearly all actives have a fitted effect of over 60% in size. Also: potency is read from the fitted curve at half-maximal effect.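 As to activity, negative = inhibition: 0% = DMSO vehicle and full inhibition = artemisinin control.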 The note with it: P. falciparum in erythrocytes, SYBR Green DNA, 72 h; series mostly up to 28.7 µM. The procedure, abridged: (§1)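 P. falciparum-infected erythrocytes (0.3% parasitemia, 2.5% hematocrit) incubated with compound 72 h at 37 C, 5% CO2. Parasite DNA detected by SYBR Green after lysis, overnight at room temperature; normalised to 0.29 uM artemisinin and DMSO.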
On the technique in general: Quantitative high-throughput screening tests each substance at several concentrations.

Another assay concerns ATS95. The description is as above. The note with it: P. falciparum in erythrocytes, SYBR Green DNA, 72 h; series mostly up to 28.7 µM. The procedure, abridged: as §1
The test system of the next assay is CP247. The assay is described as above. The following applies: P. falciparum in erythrocytes, SYBR Green DNA, 72 h; series mostly up to 28.7 µM. The procedure, abridged:
as §1

A further assay concerns CP260. Described as above. The following applies: P. falciparum in erythrocytes, SYBR Green DNA, 72 h; series mostly up to 28.7 µM. In outline:
as §1

A further assay deals with CP297. The assay is described as above. The note with it: P. falciparum in erythrocytes, SYBR Green DNA, 72 h; series mostly up to 28.7 µM. The procedure, abridged: as §1
The subject of the next assay is P93_24. Described as above. The following applies: P. falciparum in erythrocytes, SYBR Green DNA, 72 h; series mostly up to 28.7 µM. The procedure, abridged:
as §1

The subject of a further assay is PC15. The assay is described as above. The following applies: P. falciparum in erythrocytes, SYBR Green DNA, 72 h; series mostly up to 28.7 µM. In outline: as §1
The subject of the next assay is PC26. Described as above. The note with it: P. falciparum in erythrocytes, SYBR Green DNA, 72 h; series mostly up to 28.7 µM. The procedure, abridged:
as §1

In another assay the test system is PC49. Described as above. The following applies: P. falciparum in erythrocytes, SYBR Green DNA, 72 h; series mostly up to 28.7 µM. The procedure, abridged: as §1
The test system of a further assay is TAB109. Described as above. The following applies: P. falciparum in erythrocytes, SYBR Green DNA, 72 h; series mostly up to 28.7 µM. The procedure, abridged: as §1
Another assay deals with TAB165. The assay is described as above. The note with it: P. falciparum in erythrocytes, SYBR Green DNA, 72 h; series mostly up to 28.7 µM. In outline:
as §1

The test system of the next assay is CP215. The description is as above. The following applies: P. falciparum in erythrocytes, SYBR Green DNA, 72 h; series mostly up to 28.7 µM. In outline: as §1
In the next assay the test system is CP266. The description is as above. The following applies: P. falciparum in erythrocytes, SYBR Green DNA, 72 h; series mostly up to 28.7 µM. The procedure, abridged: as §1
For the next assay, the system named is CP291. The description is as above. The note with it: P. falciparum in erythrocytes, SYBR Green DNA, 72 h; series mostly up to 28.7 µM. The procedure, abridged:
as §1

Another assay deals with CP335. The assay is described as above. The following applies: P. falciparum in erythrocytes, SYBR Green DNA, 72 h; series mostly up to 28.7 µM. The procedure, abridged: as §1
For another assay, the system named is DIV17. The assay is described as above. The note with it: P. falciparum in erythrocytes, SYBR Green DNA, 72 h; series mostly up to 28.7 µM. The procedure, abridged:
as §1

A further assay relates to GB4. Described as above. The following applies: P. falciparum in erythrocytes, SYBR Green DNA, 72 h; series mostly up to 28.7 µM. The procedure, abridged: as §1
Where [4] appears, read: ratio activity, negative = inhibition: at 38.3 µM (top of the series).

Results filed as inconclusive are left out. A structure can be active in one record and inactive in another. Unmarked numbers belong to inactive results. Calls of active or inactive are those of the source. Unless noted, calls follow the shape of the dose curve; as a rule, active = well fitted curve in the direction sought with a large enough effect; inconclusive = small, poorly fitted or top-dose-only effect, or another doubt; inactive = no such curve, though single readings can be large; an effect the other way counts as inactive or inconclusive.

Luciferin 4-monooxygenase (Photinus pyralis), sequence (P08659 whole entry, looked up): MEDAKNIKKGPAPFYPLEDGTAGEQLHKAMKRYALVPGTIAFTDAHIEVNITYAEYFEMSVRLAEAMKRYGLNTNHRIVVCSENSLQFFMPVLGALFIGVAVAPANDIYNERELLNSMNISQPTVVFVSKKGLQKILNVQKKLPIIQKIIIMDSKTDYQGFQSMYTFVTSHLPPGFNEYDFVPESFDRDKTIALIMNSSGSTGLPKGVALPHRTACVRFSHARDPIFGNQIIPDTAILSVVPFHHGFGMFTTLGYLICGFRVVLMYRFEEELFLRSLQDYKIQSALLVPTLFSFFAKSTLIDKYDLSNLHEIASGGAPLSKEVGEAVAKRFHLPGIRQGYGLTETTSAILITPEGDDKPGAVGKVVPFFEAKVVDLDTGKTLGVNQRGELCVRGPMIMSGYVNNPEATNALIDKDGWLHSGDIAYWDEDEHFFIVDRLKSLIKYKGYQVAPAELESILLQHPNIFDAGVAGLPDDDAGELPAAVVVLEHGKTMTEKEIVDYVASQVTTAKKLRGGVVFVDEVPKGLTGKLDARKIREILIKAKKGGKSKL

As for `CC(=O)OC1C([N+]2(C)CCCCC2)C[C@H]2C3CC[C@H]4C[C@H](OC(C)=O)C([N+]5(C)CCCCC5)CC4(C)C3CCC12C` (stereo not given in full), the Potency result (in assay [1]; in [2]; in assay [3] (setting [4]); in the assay with 7G8; in the assay with ATS95; in the assay with CP247) was “inactive” in each case. Further, the Potency entry with CP260, in the assay with P93_24, in the assay with PC15, with PC49, with TAB109 and in the assay with TAB165 was “inactive” each time. Further, the Potency is 6.01 µM (active) in the assay on CP297 and 16.9 µM (active) in the assay with PC26.

In the case of `C#C[C@@]1(O)CC[C@@H]2[C@H]3CCC4=C/C(=N\O)CC[C@H]4[C@@H]3CC[C@]21CC`, the Potency entry (in [1]; in [2]; in assay [3] (setting [4]); with ATS95; in the assay on CP215; in the assay on CP247) was “inactive” each time. For the same compound, the Potency result with CP260, in the assay on CP266, in the assay on CP291, in the assay with CP297, with CP335 and with DIV17 was “inactive” in each case. For the same compound, the Potency result with P93_24, in the assay on PC15, in the assay on PC26, in the assay with PC49, with TAB109 and with TAB165 was “inactive” in each case.

In the case of `C/C=C1/NN(CCCN2CCN(c3cccc(Cl)c3)CC2)C(=O)N1CCOc1ccccc1`, the Potency result (in assay [1]; in [2]; in [3] (setting [4]); in the assay on ATS95; in the assay with CP215; in the assay on CP247) was “inactive” each time. The Potency result in the assay on CP260, in the assay with CP266, with P93_24, with PC15, in the assay with PC49 and with TAB109 was “inactive” in each case.

As to `O=C(NC(CO)C(O)c1ccc([N+](=O)[O-])cc1)C(Cl)Cl` (stereo not given), the Potency entry (in [1]; in assay [2]; in assay [3] (setting [4]); with ATS95; with DIV17; in the assay with PC15) was “inactive” in each case. Also, the Potency entry in the assay with PC26 and in the assay on PC49 was “inactive” throughout. The Potency in the assay on CP291 was 3.01 µM (active); in the assay on CP335, 4.78 µM (active).

On to `CCC(=O)OC1C(N(C)C)CC(C)O[C@H]1O[C@H]1[C@H](C)[C@@H](O[C@H]2CC(OC)[C@@H](O)C(C)O2)[C@H](C)C(=O)O[C@@H](CC)[C@](C)(O)[C@@H](O)[C@H](C)C(=O)[C@@H](C)C[C@]1(C)O` (stereo not given in full), for which the Potency result (in [1]; in assay [2]; in the assay with 7G8; in the assay on ATS95; in the assay on CP260; with CP266) was “inactive” throughout. The Potency entry with CP291, in the assay on PC15 and in the assay with PC49 was “inactive” in each case.

Consider `COc1ccc(CC(C)NCC(O)c2ccc(O)c(NC=O)c2)cc1` (stereo not given), for which the Potency result in assay [1] and in assay [3] (setting [4]) was “inactive” throughout.

On to `C/C(=C(/CCOC(=O)C(C)C)SS/C(CCOC(=O)C(C)C)=C(\C)N(C=O)Cc1cnc(C)nc1N)N(C=O)Cc1cnc(C)nc1N`, for which the Potency entry (in assay [1]; in assay [3] (setting [4]); with 7G8; in the assay with ATS95; in the assay with CP215; in the assay with CP247) was “inactive” each time. Further, the Potency result in the assay on CP260, with CP266, in the assay with CP291, in the assay on CP297, in the assay on CP335 and in the assay on DIV17 was “inactive” in each case. The Potency result in the assay with P93_24, in the assay on PC15, in the assay on PC26, in the assay with PC49, in the assay on TAB109 and with TAB165 was “inactive” in each case.

In the case of `CC1=C(/C=C/C(C)=C\C=C\C(C)=C\C=C\C=C(C)\C=C\C=C(C)\C=C\C2=C(C)C[C@@H](O)CC2(C)C)C(C)(C)C[C@H](O)C1`, the Potency result (in [2]; in assay [3] (setting [4]); in the assay with CP215; in the assay with CP291) was “inactive” each time. The Potency was 1.26 µM (active) with 7G8; 10 µM (active) with CP260; 15.1 µM (active) with CP335; 13.5 µM (active) with DIV17; 13.5 µM (active) in the assay on GB4; 12.6 µM (active) in the assay with P93_24. The results for the Potency in the assay with PC49 and with TAB165 were 7.08 µM (active) and 11.2 µM (active), respectively.

In the case of `Nc1nc(Cl)nc2c1ncn2[C@@H]1O[C@H](CO)[C@H](O)C1F` (stereo not given in full), the Potency entry (in assay [1]; in [2]; with ATS95; with CP215; in the assay with CP247; with CP260) was “inactive” in each case. Moreover, the Potency entry with CP266, in the assay with CP297, in the assay on CP335, in the assay on DIV17, in the assay on GB4 and in the assay on P93_24 was “inactive” throughout. Further, the Potency result in the assay with PC15, in the assay on PC26, in the assay on PC49, with TAB109 and with TAB165 was “inactive” each time. In addition, the Potency in [3] (setting [4]) was 8.91 µM (active).

For `C=CCN1CC(C(=O)N(CCCN(C)C)C(=O)NCC)CC2c3cccc4[nH]cc(c34)CC21` (stereo not given), the Potency result (in [1]; in [3] (setting [4]); in the assay on CP215; in the assay on CP266; with CP297; in the assay on PC26) was “inactive” in each case. Further, the Potency result in the assay on PC49 is “inactive”. For the same compound, the Potency was 10 µM (active) in the assay with 7G8, 13.5 µM (active) with DIV17 and 15.1 µM (active) in the assay on GB4.

Regarding `OCC(O)C(O)C(O)C(O)CO` (stereo not given), the Potency result (in assay [1]; in assay [2]; in the assay with 7G8; in the assay on ATS95; in the assay with CP215; with CP247) was “inactive” throughout. Besides, the Potency entry with CP260, in the assay on CP266, with CP291, in the assay on CP297, with CP335 and in the assay on DIV17 was “inactive” throughout. Also, the Potency entry with GB4, in the assay on P93_24, with PC15, in the assay on PC26, with PC49 and in the assay on TAB109 was “inactive” throughout. Besides, the Potency result in the assay on TAB165 was “inactive”. Moreover, the ratio activity, negative = inhibition is -3.36% in [3] (at 38.3 µM (top of the series)) and 1.06% (active) in assay [3] (setting [4]).

With `CC1=C(C/C=C(\C)CCCC(C)CCCC(C)CCCC(C)C)C(=O)c2ccccc2C1=O` (stereo not given), the Potency result (in assay [1]; in assay [2]; in assay [3] (setting [4]); in the assay with CP215; with CP247; in the assay on CP266) was “inactive” in each case. Besides, the Potency entry in the assay on CP297, with DIV17, in the assay on PC26 and with PC49 was “inactive” throughout. Also, the Potency was 8.91 µM (active) with 7G8 and 12 µM (active) in the assay on CP335.

With `C=C1CCC(O)C/C1=C/C=C1\CCC[C@]2(C)[C@@H]([C@H](C)/C=C/[C@H](C)C(C)C)CC[C@@H]12` (stereo not given in full), the Potency entry (in assay [1]; in assay [2]; in assay [3] (setting [4]); with CP215; in the assay on CP260; with CP266) was “inactive” in each case. Further, the Potency result in the assay with CP291, with CP297, in the assay with CP335, in the assay on DIV17 and with PC26 was “inactive” in each case. Moreover, the Potency with 7G8 is 10 µM (active).

On to `CC[C@H]1OC(=O)[C@H](C)C(=O)[C@H](C)[C@@H](OC2O[C@H](C)C[C@H](N(C)C)[C@@H]2O)[C@@](C)(OC)C[C@@H](C)C(=O)[C@@H](C)C2N(CCCCn3cnc(-c4cccnc4)c3)C(=O)O[C@@]21C` (stereo not given in full), for which the Potency result (in assay [1]; in [2]; in assay [3] (setting [4]); with CP215; in the assay on CP247; with CP266) was “inactive” throughout. Besides, the Potency result in the assay with CP291, in the assay on PC15, in the assay with PC26 and in the assay on PC49 was “inactive” in each case. Moreover, the Potency is 7.94 µM (active) in the assay with 7G8 and 13.5 µM (active) in the assay with DIV17.
